PI5P4K alpha inh – blocks human PI5P4K alpha kinase activity. P48426. PI5P4Kalpha enzyme, ADP-Glo luminescence, 60 min; hits give low values. max response, %. 330,000 compounds, 1.2% hits. AID 652105; active means max response of -50% or lower; inconclusive means between -30% and -50%; inactive means -30% or higher; further: value at the top dose of about 77 µM; on the % scale 0 is the no-effect control and ±100 the full control effect
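Compounds were pin-transferred onto PI5P4Kalpha and substrate in HEPES pH 7.4 buffer with EGTA, CHAPS and 5% DMSO. ATP (5 microM final) started the reaction, which ran 60 minutes at room temperature before ADP-Glo detection.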
Pol iota inh – inhibitors of human DNA polymerase iota. Q9UNA4. Pol iota fluorescent replication assay, 10 min. Potency, µM (highest dose often 115 µM), for the others: at the highest dose activity, negative = inhibition, most hits filed as inhibitors. 390,000 compounds, 1% hits. AID 588590; further: potency means the concentration at half of the fitted maximal effect
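Pol iota at 10 nM preincubated 15 min with compounds at room temperature; reaction started with fluorescent substrate, 50 nM final. Fluorescence read kinetically at 0 and 10 min; buffer-only wells as negative control.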
Pol beta inh – DNA polymerase beta (human) inhibition; Potency, µM (series often up to 114 µM), for the others: at the top dose activity change, negative = inhibition, most hits filed as inhibitors; AID 485314; Pol beta primer extension/strand displacement, fluorescence kinetic; P06746; 340,000 compounds, 1.3% hits; further: potency means the concentration at half of the fitted maximal effect; on the % scale 0 is the no-effect control and ±100 the full control effect
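Homogeneous kinetic assay of primer extension and strand displacement by 10 nM Pol beta, preincubated 15 min at room temperature with compound before 50 nM substrate (final) was added. Read at 0 and 10 min; four-parameter Hill fit.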
WRN inhibitor – blocks human WRN helicase; AID 651768; Q14191; 360,000 compounds, 0.46% hits; WRN helicase unwinding, fluorescent forked duplex, kinetic; Potency, µM (series often up to 114 µM), for the others: top-dose activity change, negative = inhibition, actives largely listed as inhibitors; further: potency means the concentration at half of the fitted maximal effect; on the % scale 0 is the no-effect control and ±100 the full control effect; nearly all actives have a fitted effect of over 55% in size
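Fluorescence dequenching readout, ex 525 nm/em 598 nm, kinetic mode: forked duplex DNA (100 nM final) with adjacent fluorophore and quencher unwound by WRN (20 nM final) with 2 mM ATP. Compound preincubation 15 min, room temperature.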
Pol kappa inh – DNA polymerase kappa (human) inhibition; Q9UBT6; purified Pol kappa, fluorescent DNA synthesis assay, 10 min; Potency, µM (series often up to 107 µM), for inactives: top-dose activity, negative = inhibition, hits mostly inhibitors; 400,000 compounds, 0.53% hits; AID 588579; further: potency means the concentration at half of the fitted maximal effect; on the % scale 0 is the no-effect control and ±100 the full control effect
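50 nM final substrate added after 15 min RT preincubation of 10 nM Pol kappa with compound; fluorescence read at 0 and 10 min.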
Pol eta inh – blocks human DNA polymerase eta activity. Potency, µM (top dose mostly 114 µM), inactives show at the highest dose activity change, negative = inhibition, actives largely listed as inhibitors. 390,000 compounds, 1.2% hits. recombinant Pol eta, fluorescent DNA replication assay; further: potency means the concentration at half of the fitted maximal effect; on the % scale 0 is the no-effect control and ±100 the full control effect
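Pol eta (10 nM) was preincubated with compounds for 15 min at room temperature, after which fluorescent replication substrate (50 nM final) was added to start the reaction. Fluorescence was read kinetically at 0 and 10 min.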
* = called active by the depositor; ? = inconclusive; · = no result shown; [ ] = remark or other dose. In the library only some 2.8% were active in any assay of this set; here they are far more common. Unless noted, the call rests on the fitted dose curve; in most records, active means well fitted curve in the direction sought with a large enough effect; inconclusive means small, poorly fitted or top-dose-only effect, or another doubt; inactive means no such curve, though single readings can be large; an effect the other way counts as inactive or inconclusive.

SMILES | PI5P4K alpha inh | Pol iota inh | Pol beta inh | WRN inhibitor | Pol kappa inh | Pol eta inh
COc1cccc(CN(C)C(=O)c2ccc3nccnc3c2)c1 | ? | ? | 40µM* | -7%[11.6 µM] | -27% | 13µM*
COC(=O)c1sc(N)c(C(=O)OC)c1COC(=O)C1CC(=O)N(Cc2ccco2)C1 (centres undefined) | · | ? | 11µM* | ? | -7% | 79µM*
CN(C)S(=O)(=O)c1ccc(-c2csc(N/N=C/c3ccc(O)cc3)n2)cc1 | -63* | ? | 6% | -12% | -6% | -12%
N#CCSc1nnc(N)s1 | -7 | 9% | 4% | -4% | -9% | -14%
COc1ccc(N=Nc2ccc(N)nc2N)cc1 | -15 | 9% | -5% | -12% | -7% | -11%
Cc1nc2ccccc2n1-c1ccccc1 | 0 | 4% | 12% | 3% | 11% | -8%
Cc1c(Cl)cccc1NC(=O)Cn1cccc1 | · | 9% | 5% | 1% | 2% | 8%
N#CC1=C(N)OC2=C(CCC/C2=C/c2ccoc2)C1c1ccoc1 (centres undefined) | · | · | 14µM* | · | · | ·
COC(=O)c1sc(N2C(=O)C(O)=C(C(=O)c3ccc(C)o3)C2c2ccc([N+](=O)[O-])cc2)nc1C (centres undefined) | -83* | 7% | 3% | 3%[11.6 µM] | -10% | ?
CCOC(=O)c1sc(NC(=O)c2nc3nc(C)cc(C(F)F)n3n2)c(C(=O)OC(C)C)c1C | · | -17% | -10% | · | -20% | 89µM*
CCOC(=O)c1[nH]c2ccccc2c1NC(=O)c1cc(OCC)c(OCC)c(OCC)c1 | · | 0% | -19% | · | 4% | -11%
Cc1ccc(-c2cc(C(=O)N/N=C/c3ccc(Cl)cc3)n[nH]2)o1 | -14 | ? | 25µM* | -28% | -4% | ?
C(=N\Nc1ccc2nncn2n1)/c1ccco1 | -2 | 150% | -25% | -6% | -9% | -19%
Cc1ccc(N/N=C(\C#N)C(N)=S)cc1C | -51* | 87% | 8% | 7% | -41% | -12%
Cc1ccc(S(=O)(=O)c2c(Nc3cc(C)ccc3C)sc(C(=O)c3ccc4c(c3)OCO4)c2N)cc1 | · | 7% | 3% | · | -11%[60.1 µM] | -1%
COc1ccc(-n2c(COc3cccc4ccccc34)nnc2SC(C)C(=O)O)cc1 (centres undefined) | -97* | -15% | 7% | 4% | -5% | -12%
O=C(C[n+]1cccc(Br)c1)c1ccc(F)cc1 | · | -24% | · | · | 0% | ·
CN(C)c1ccc(C(=O)OCC(=O)Nc2ccc(S(N)(=O)=O)cc2)cc1 | 3 | ? | ? | 45µM* | 50µM* | ?
Cc1cc(Br)ccc1NC(=O)CCNS(=O)(=O)c1cccc2nonc12 | · | 15% | -13% | · | -17% | -11%
COc1ccc(C(=O)NCC(=O)OCC(=O)Nc2ncc(Cl)cc2Cl)cc1[N+](=O)[O-] | -22 | 19% | · | -9%[11.6 µM] | -23% | 50µM*
Nc1cccc2c(=O)[nH]ccc12 | · | · | · | · | -12%[12 µM] | ·
CCOC(=O)C1=C(C)N(c2ccc(C)c(C)c2)C(=O)/C1=C\c1ccco1 | · | 12% | 28% | -9% | -5% | -14%
COc1ccc(C2CC(c3cccs3)=NN2C(=O)CSc2nc(=O)n3ccc(C)cc3n2)cc1 (centres undefined) | ? | 22µM* | · | -4%[11.6 µM] | -25% | ?
O=C1S/C(=C/c2ccc(N3CCOCC3)o2)C(=O)N1Cc1ccc(F)cc1 | -7 | 2% | 12% | -7% | -23% | 6%
Cc1cccc(N=Nc2c(C)c(C#N)c(O)[nH]c2=O)c1 | ? | 118% | -8% | -21% | -13% | -5%
SMILES | PI5P4K alpha inh | Pol iota inh | Pol beta inh | WRN inhibitor | Pol kappa inh | Pol eta inh
O=S(=O)(c1ccc(Br)cc1)c1nc(-c2ccco2)oc1SCc1ccccc1F | · | -25% | 33% | · | -24% | -10%
COc1ccc(OC)c(C(=O)CSc2ncc3c(n2)-c2ccccc2N(Cc2ccccc2C)S3(=O)=O)c1 | · | 16% | 5% | · | 1% | -21%
Cc1cc(NC(=O)c2cccn2-c2nnc(N3CCCCC3)s2)ccc1Br | · | ? | -12% | · | -1% | -10%
CC(=O)N1CCCc2cc(S(=O)(=O)N3CCN(c4ccc(F)cc4)CC3)ccc21 | · | 11% | 8% | · | -8%[60.1 µM] | -17%
CC1(C)CC(=O)C2=C(C1)OC(N)=C(C#N)C2c1cc2c(cc1[N+](=O)[O-])OCO2 (centres undefined) | -80* | ? | -16% | ? | -31% | ?
O=C(O)c1cccc(CN2C(=O)S/C(=C/c3ccccc3[N+](=O)[O-])C2=O)c1 | -17 | 20µM* | 28% | -12% | -25% | 79µM*
CC1=Nc2ccccc2/C1=C\c1nc(-c2ccccc2)oc1O | · | ? | -13% | -3% | -1% | -8%
Cc1ccc(S(=O)(=O)SCCCSS(=O)(=O)c2ccc(C)cc2)cc1 | -73* | 4% | · | 50µM* | -9% | -12%
CC(=O)c1cccc(S(=O)(=O)NC(C)C2CC3CCC2C3)c1 (centres undefined) | ? | ? | 22µM* | ? | -5% | ?
CCOc1ccc(-n2c(=O)c3c(C)c(C)sc3n(CC(=O)C(C)(C)C)c2=O)cc1 | · | 2% | -2% | · | 5% | ·
CCn1c(SCC(=O)Nc2ccc(F)cc2)nnc1C1CC1 | 1 | 8% | 7% | 5% | -14% | 2%
O=C(NCc1ccco1)/C(=C\c1ccco1)NC(=O)c1cccs1 | -3 | 71% | 22µM* | 5% | -13% | -21%
C#CCOCCOCCOCCNc1nc(N2CCN(C(=O)CCCCCCCCCCNC(=O)Cn3cc(CCCCCN)nn3)CC2)nc(N2CCN(C(=O)CCCCCCCCCCNC(=O)[C@H]([C@@H](C)CC)n3cc(CCCCCN)nn3)CC2)n1 | ? | ? | · | 56µM* | 7% | ?
Clc1ccc2c(N/N=C/c3ccccc3Br)ccnc2c1 | -27 | -12% | 22µM* | ? | 0% | -1%
O=C1CC(c2ccc3c(c2)OCO3)c2ccc(O)cc2O1 (centres undefined) | · | · | · | · | -1% | ·
COc1cc(N=c2ssnc2Cl)cc(OC)c1OC | -69* | ? | 10% | 56µM* | -6% | -11%
COC(=O)CCC(=O)OC1(C)C(=O)C2=CN(c3ccc(OC)cc3)C(c3ccc(OC)cc3)=CC2=C(Br)C1=O (centres undefined) | ? | ? | · | -5% | -7% | 4%
COc1ccc(CCNC(=O)Cc2c(C)c3c(cc(C)c4c(C)c(C)oc43)oc2=O)cc1 | · | -10% | 18% | · | 2% | -6%
COc1ccc(NC(=O)C2CC(c3c(F)cccc3Cl)=NO2)cc1OC (centres undefined) | 2 | 26% | 5% | -7%[11.6 µM] | 6% | 89µM*
CC(=O)Sc1nc(-c2ccccc2)[nH]c1S(=O)(=O)c1ccc(C)cc1 | -81* | 77% | 9% | ? | 8% | -19%
COc1ccccc1NC(=O)Cn1c(=O)c(CNc2ccc(C)cc2)cc2cc3c(cc21)OCCO3 | · | 10% | -18% | · | -5% | -3%
S=c1[nH]nc(-c2ccc(Cl)cc2)n1-c1ccc(Cl)cc1 | 0 | 108% | 23% | -11% | -7% | -8%
CN(C)c1ccc(N=Nc2ccc(S(N)(=O)=O)cc2)cc1 | -16 | 20µM* | ? | -19% | -36% | ?

Screens deposited in PubChem BioAssay by National Center for Advancing Translational Sciences (NCATS).
